Broadly, the inhibition is how much of the control response was suppressed.

Unmarked numbers belong to inactive results. How the calls were made is not given here.

The target of this experiment is Pantothenate synthetase (Mycobacterium tuberculosis (strain ATCC 25618 / H37Rv)) (UniProt P9WIL5). The experiment can be described thus: Recombinant Mtb pantothenate synthetase (PanC) inhibitors, coupled enzyme, confirmatory (AID 375).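 Further: 0% = full reaction with vehicle and 100% = no enzyme background.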 The settings on record: coupled enzyme assay; at 10 µM, hits give high values.
Pantothenate synthetase (Mycobacterium tuberculosis (strain ATCC 25618 / H37Rv)), sequence (P9WIL5 whole entry, looked up): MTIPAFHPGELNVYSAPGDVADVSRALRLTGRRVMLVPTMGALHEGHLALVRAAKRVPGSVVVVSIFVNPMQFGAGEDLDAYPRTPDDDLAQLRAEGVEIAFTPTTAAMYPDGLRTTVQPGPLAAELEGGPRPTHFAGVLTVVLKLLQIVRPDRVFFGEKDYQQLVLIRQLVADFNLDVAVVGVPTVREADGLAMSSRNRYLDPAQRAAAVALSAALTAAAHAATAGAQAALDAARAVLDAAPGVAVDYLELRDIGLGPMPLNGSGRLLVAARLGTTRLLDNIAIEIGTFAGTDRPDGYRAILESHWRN
With `COc1ccc(S(=O)(=O)NCCOc2ccccc2)cc1OC`, the inhibition was 0%.

Turning to `OCc1nc2ccccc2n1CCCOc1ccccc1`, the inhibition is 0%.

As for `O=C(NCc1ccco1)c1noc2c1CCCCC2`, the inhibition was 12%.

For the compound `COc1cccc(OCc2nc3c4cnn(-c5ccccc5)c4ncn3n2)c1`, the inhibition is 0%.

`CCOC(=O)N1CCC(N(CCCOC)C(=O)Nc2ccc(CC)cc2)CC1`: the inhibition is 0%.

Regarding `CCN(CC)c1ccc(NC(=O)CN2C(=O)CC(C)(C)S(=O)(=O)c3ccccc32)c(C)c1`, the inhibition was 0%.

For `O=C(CSc1nnc(SCc2ccc(Cl)cc2)s1)N1CCN(C(=O)c2ccco2)CC1`, the inhibition is 7%.

For the compound `COC(=O)c1cn(NC(=O)c2cccnc2)c(=O)c2ccccc12`, the inhibition was 0%.

On to `CC(C)(C)n1nnnc1CN1CCC(NC(=O)NC2CCCCC2)CC1`, for which the inhibition is 0%.

For `CC1CCN(C(=O)c2cc(-c3ccc(Cl)c(Cl)c3)on2)CC1`, the inhibition is 3%.

With `CCn1c(=N)n(CC(=O)c2ccco2)c2ccccc21`, the inhibition was 0%.

For the compound `COC(=O)c1ccc(NC(=O)Cn2nnc3ccccc32)cc1`, the inhibition was 0%.

Take `COc1cc(NS(=O)(=O)c2ccc(Br)s2)cc(OC)c1`: the inhibition is 0%.

On to `CCOC(=O)C1CCCN(C(=O)c2ccc3c(=O)n(CCOC)c(=S)[nH]c3c2)C1` (centres undefined), for which the inhibition is 2%.

For the compound `CCCCCc1nnc(NC(=O)Cc2cccs2)s1`, the inhibition was 0%.

For the compound `CCN(CC)S(=O)(=O)c1ccc2[nH]cc(C(=O)NCCC3=CCCCC3)c(=O)c2c1`, the inhibition was 0%.

Turning to `CCc1c(C)n([O-])c2c([n+]1=O)CCC2`, the inhibition was 0%.

As for `CC(=O)c1c(C)[nH]c(C(=O)N2CCN(C(=O)c3ccco3)CC2)c1C`, the inhibition is 0%.

In the case of `CC(=O)c1cccc(S(=O)(=O)N2CCC(n3nnc4cc(F)ccc43)CC2)c1`, the inhibition was 0%.

For `CCc1ccccc1NC(=O)CN(c1cccc(OC)c1)S(C)(=O)=O`, the inhibition was 7%.

Take `COCCn1c(C)c(C(=O)O)sc1=S`: the inhibition is 6%.

In the case of `O=C(Cn1nc(Cc2ccncc2)c2ccccc2c1=O)N1CCc2ccccc2C1`, the inhibition is 0%.

Turning to `Cc1[nH]nc(N=CC2=C(O)CC(C)(C)CC2=O)c1-c1ccccc1`, the inhibition is 5%.

For `CC1CCN(c2oc(-c3ccccc3F)nc2C#N)CC1`, the inhibition was 4%.
